High-throughput results (PubChem)
RORg inh: qHTS for inhibitors of ROR gamma transcriptional activity; Drosophila S2 Gal4-RORgamma UAS-luciferase reporter, 20 h; Potency, µM (series often up to 53.6 µM), hits mostly inhibitors; 310,000 tested, 5.4% active; AID 2551, 2010; also: nearly all actives have a fitted effect of over 60% in size
Target sequence (P51450 whole entry, looked up, the tested form may be a part): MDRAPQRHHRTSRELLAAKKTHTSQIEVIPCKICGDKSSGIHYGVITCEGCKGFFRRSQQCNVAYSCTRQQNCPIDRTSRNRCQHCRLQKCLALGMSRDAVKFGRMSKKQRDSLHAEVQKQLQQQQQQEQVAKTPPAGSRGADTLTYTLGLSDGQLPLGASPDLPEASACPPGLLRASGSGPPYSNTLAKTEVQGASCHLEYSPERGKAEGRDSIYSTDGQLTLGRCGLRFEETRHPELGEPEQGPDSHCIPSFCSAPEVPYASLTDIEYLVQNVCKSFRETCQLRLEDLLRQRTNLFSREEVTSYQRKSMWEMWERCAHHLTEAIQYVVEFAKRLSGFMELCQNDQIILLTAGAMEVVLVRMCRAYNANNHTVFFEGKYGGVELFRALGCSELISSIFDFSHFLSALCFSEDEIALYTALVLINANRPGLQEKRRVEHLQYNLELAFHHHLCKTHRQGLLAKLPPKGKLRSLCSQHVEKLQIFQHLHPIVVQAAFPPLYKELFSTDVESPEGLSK
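ROR gamma transcriptional activity was tracked as Gal4-UAS luciferase output in stably transfected Drosophila Schneider cells, with compound added 1 hr before 700 uM copper sulfate induction and a 20 hr ambient-temperature incubation.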
Gal4-VP16 FLuc: VP16 counterscreen qHTS for inhibitors of ROR gamma transcriptional activity | AID 2546, 2010 | 310,000 tested, 3.5% active | Potency, µM (doses to about 53.6 µM), usual class: inhibitors | Drosophila S2 Gal4-VP16 UAS-luciferase, luminescence, 20 h;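 also: Gal4-VP16 expression switched on by copper sulfate through the metallothionein promoter; nearly all actives have a fitted effect of over 50% in size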
ELG1 DNA repair: qHTS screen for small molecules that inhibit ELG1-dependent DNA repair in human embryonic kidney (HEK293T) cells expressing luciferase-tagged ELG1; HEK293T ELG1-luciferase reporter, luminescence, 16 h; DNA damage induced by 5-fluorouridine; 330,000 tested, 2.3% active; Potency, µM (series often up to 46.1 µM), most hits filed as inhibitors; also: nearly all actives have a fitted effect of over 55% in size
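Luminescence from the luciferase reporter, measured 30 min after ONE-Glo reagent at room temperature, was the read-out. Beforehand, 2,000 cells per well were exposed for 16 hr at 37 °C to 5-fluorouridine together with compound or vehicle.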
SW480 rereplic: A quantitative high throughput screen for small molecules that induce DNA re-replication in SW480 colon adenocarcinoma cells | SW480 DNA re-replication, Hoechst DNA content imaging, 48 h | Potency, µM (doses to about 46.1 µM), usual class: activators | 340,000 tested, 1.8% active | AID 624297, 2012; also: nearly all actives have a fitted effect of over 55% in size
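Compounds, transferred as 23 nL by pin tool, were incubated with cells for 48 hr; DNA content per nucleus was then quantified by Hoechst staining and fluorescence plate imaging.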
MCF10A rerep: A quantitative high throughput screen for small molecules that induce DNA re-replication in MCF 10a normal breast cells; MCF 10A DNA re-replication, Hoechst nuclear intensity, 48 h; Potency, µM (titrated, usually from 46.1 µM), most hits filed as activators; 350,000 tested, 2.9% active; AID 624296, 2012; also: nearly all actives have a fitted effect of over 50% in size
Each line names hits and unclear results; the compound was inactive in the other large screens. An excerpt weighted towards active compounds, which were near 10% of everything screened. Calls follow the shape of the dose curve; as a rule, active = well fitted curve in the direction sought with a large enough effect; inconclusive = small, poorly fitted or top-dose-only effect, or another doubt; inactive = no such curve, though single readings can be large; an effect the other way counts as inactive or inconclusive.

Cc1cc(NC(=O)COC(=O)CCS(=O)(=O)c2ccc(C)c(C)c2)no1	none
c1ccc2sc(SSc3nc4ccccc4s3)nc2c1	RORg inh 13µM, Gal4-VP16 FLuc inconclusive (no result: ELG1 DNA repair)
COc1ccc(/C=C\C(=O)c2c(O)ccc3c(C)cc(=O)oc23)cc1OC	RORg inh 13µM, Gal4-VP16 FLuc inconclusive, SW480 rereplic inconclusive, MCF10A rerep inconclusive
CC(C)(C)c1ccc(C(=O)c2c[nH]c(C(=O)NCC3CCCO3)c2)cc1 (stereo unspecified)	RORg inh inconclusive, Gal4-VP16 FLuc 12.6µM
COc1cc(C(=O)Nc2ccc3oc(-c4cccnc4)nc3c2)cc(OC)c1OC	ELG1 DNA repair 23µM, MCF10A rerep inconclusive
COc1cccc(NC(=S)N2CCN(c3ccccn3)CC2)c1	RORg inh inconclusive
CC1Cc2ccccc2N1C(=O)C1CCCN(S(=O)(=O)c2cccc3cccnc23)C1 (stereo unspecified)	ELG1 DNA repair 21µM, SW480 rereplic inconclusive
COc1ccc(OCc2cc(C(=O)NC(C)Cc3ccccn3)no2)c(Cl)c1 (stereo unspecified)	ELG1 DNA repair inconclusive
Cc1ccc(SCc2cc(=O)[nH]c(SCC(=O)Nc3cc(Cl)ccc3Cl)n2)cc1	MCF10A rerep inconclusive
COc1cc(C(=O)OCC2CC(c3ccccc3)=NO2)cc(OC)c1OC (stereo unspecified)	none
CC(C)Cc1nc2oc3c(Cl)ncnc3c2c2c1CCC2	ELG1 DNA repair inconclusive, SW480 rereplic 4.11µM, MCF10A rerep inconclusive
Cc1nn(-c2ccccc2)c(C)c1C(=O)OC/C(O)=C(\C#N)c1nc2ccccc2[nH]1	RORg inh inconclusive, Gal4-VP16 FLuc inconclusive, MCF10A rerep inconclusive
COc1ccc(/C=N/NC(=O)CCn2cnc3ccccc32)cc1	RORg inh 13µM, Gal4-VP16 FLuc inconclusive, SW480 rereplic inconclusive
Cn1c(CSc2nc3ccccc3s2)n[nH]c1=S	RORg inh inconclusive, ELG1 DNA repair inconclusive
CCOC(=O)N1CCN(CC(=O)Nc2nc3ccc(OC)cc3s2)CC1	ELG1 DNA repair 14.6µM
S=c1[nH]nc(-c2ccc3ccccc3n2)n1-c1ccccc1Cl	none
COc1ccc(-c2ccc3c(c2)O/C(=C\c2ccsc2)C3=O)cn1	ELG1 DNA repair inconclusive, MCF10A rerep inconclusive (no result: RORg inh, Gal4-VP16 FLuc)
Cc1ccc(NC(=O)Cn2nc(C(=O)O)c3ccccc3c2=O)cc1S(=O)(=O)N1CCOCC1	none (no result: RORg inh, Gal4-VP16 FLuc)
Cc1cccnc1NC(=O)CNC(=O)c1cccs1	none (no result: RORg inh, Gal4-VP16 FLuc)
CC(C)CCNC(=O)CN(C(=O)CCC(=O)Nc1nccs1)C1CCCCC1	Gal4-VP16 FLuc inconclusive
Cc1cc(C(F)(F)F)c2c(N)c(C(=O)Nc3cc(C)on3)sc2n1	RORg inh 7.1µM, Gal4-VP16 FLuc 4µM, ELG1 DNA repair inconclusive, MCF10A rerep inconclusive
Fc1ccc(Oc2nc(-c3ccccn3)nc3ccccc23)cc1	RORg inh 0.71µM, Gal4-VP16 FLuc 2.5µM, ELG1 DNA repair inconclusive, MCF10A rerep inconclusive
C=CS(=O)(=O)N(Cc1ccccc1)[C@H](CO)CC(C)C	none (no result: RORg inh, Gal4-VP16 FLuc, ELG1 DNA repair)
CC(C)CCC1=NN(C(=O)c2ccco2)C(O)(C(F)(F)F)C1 (stereo unspecified)	ELG1 DNA repair inconclusive
CSc1nnc2ccc(-c3cccs3)nn12	ELG1 DNA repair inconclusive, MCF10A rerep inconclusive
COc1ccc(N2C(=O)CC(N3CCC(O)(c4cccc(C(F)(F)F)c4)CC3)C2=O)cc1 (stereo unspecified)	RORg inh 2.51µM, Gal4-VP16 FLuc inconclusive, ELG1 DNA repair inconclusive
CNS(=O)(=O)c1ccc(NS(=O)(=O)c2ccccc2F)cc1	none
C/C(CC(=O)NCc1ccc(F)cc1)=N\NC(N)=S	RORg inh 13µM
CC(C)CN1CCN(CC#Cc2ccccc2)CC1CCO (stereo unspecified)	MCF10A rerep 0.65µM
